Laboratory results as given in PubChem BioAssay AID686979 (National Center for Advancing Translational Sciences (NCATS), 2013).
The whole screen tested about 420,000 compounds, of which about 50,000 (12%) were called active. Roughly 26% stayed inconclusive and do not appear here. Shown is part of a subset that was picked to be rich in actives. A number with no mark means an inactive call. Calls come from the whole dose curve; as a rule, active = well fitted inhibition curve with a large enough effect; inconclusive = small, poorly fitted or top-dose-only effect; inactive = flat fitted curve, though single readings scatter.
% is set by controls: 0 for no effect and ±100 for the full control effect; potency is the fitted concentration of half-maximal effect.

Experiment: qHTS for Inhibitors of human tyrosyl-DNA phosphodiesterase 1 (TDP1): qHTS in cells in presence of CPT; note: nearly all actives have a fitted effect of over 55% in size
Conditions: chicken DT40 Tdp1-/-;hTDP1 cells + 20 nM CPT, ATP luminescence, 48 h; series mostly up to 46.2 µM; activity change, negative = growth inhibition: at the top concentration
In short: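 Chicken DT40 Tdp1-/- cells stably complemented with human TDP1 were seeded at 400 cells/well in medium containing 20 nM camptothecin, exposed to pin-transferred compounds, and grown at 37 °C for at least 48 hr. Viability was read as ATP luminescence.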
For `O=C(NC(Nc1nc2ccc([N+](=O)[O-])cc2s1)(C(F)(F)F)C(F)(F)F)c1ccccc1`, the Potency was 0.461 µM (active).
With `O=C1/C(=C/c2cccs2)SC(=S)N1C1CCS(=O)(=O)C1` (configuration not stated) the Potency was 14.6 µM (active).
In the case of `COc1cccc(NC(=O)CN(C)C(=O)c2cc(C3CC3)nn2-c2ccccc2)c1`, the “activity change, negative = growth inhibition” value is reported as -10.6%.
With `COc1cc(OC)cc(-c2c(C#Cc3ccsc3)c3cc(-c4ccc(SC)cc4)ccc3n2C)c1` the “activity change, negative = growth inhibition” value was -8.14%.
For `Cc1ccccc1NC(=O)C1CCN(C(=O)NC2CCCCC2)CC1`, the “activity change, negative = growth inhibition” value was 17.2%.
For `O=C(NCc1ccccc1)C1c2ccccc2OCC(=O)N1C1CC1` (configuration not stated), the “activity change, negative = growth inhibition” value was -1.85%.
In the case of `Cc1c(-c2ccccc2)nc(N)c(C#N)c1-c1cccs1`, the “activity change, negative = growth inhibition” value is reported as 2.19%.
With `COCCNC(=O)c1ccc(S(=O)(=O)c2ccc(Cl)cc2)c(NC(C)=O)c1` the “activity change, negative = growth inhibition” value was -7.56%.
With `COc1ccc(CCNC(=O)Nc2ccc3c(c2)c(=O)n(C)n3C)cc1OC` the “activity change, negative = growth inhibition” value was 0.818%.
For `CC(C)[C@H](NC(=O)N1c2ccccc2NC(=O)[C@@H]1C(C)C)C(=O)N[C@H](C(=O)O)c1ccccc1`, the “activity change, negative = growth inhibition” value was -2.73%.
For `COc1cc(C=O)ccc1Oc1nnnn1-c1ccccc1`, the “activity change, negative = growth inhibition” value was 13.2%.
For `NS(=O)(=O)c1ccc(-c2ccc(/C=C3\SC(=O)NC3=O)o2)cc1`, the “activity change, negative = growth inhibition” value was -26.6%.
For `Cc1ccc(CNC(=O)Cn2c(=O)ccc3cc(S(=O)(=O)N4CCCC4)ccc32)cc1`, the “activity change, negative = growth inhibition” value was -22.5%.
In the case of `Cc1oc2c(c1C(=O)Nc1ccc(F)c(F)c1)C1=NCCN1C=N2`, the Potency is reported as “inactive”.
For `Cc1ccc(Nc2nc(Cl)c(C=O)s2)cc1`, the Potency was 18.4 µM (active).
For `O=C(CCS(=O)(=O)c1ccccc1)NC1CCCC1`, the “activity change, negative = growth inhibition” value was -12.6%.
In the case of `CCOc1ccc2nc(N3CCCC(C(=O)Nc4cc(C)ccc4C)C3)sc2c1` (configuration not stated), the Potency is reported as 23.1 µM (active).
With `Cc1nnc(SCC(=O)Nc2ncc3c(n2)CC(C)(C)CC3=O)s1` the “activity change, negative = growth inhibition” value was -8.13%.
For `CC(=O)Nc1ccc(NC(=O)CSc2nnnn2C2CCCCC2)cc1`, the “activity change, negative = growth inhibition” value was -18.3%.
With `CCOc1ccc(N=C2NC(=O)S/C2=C\c2ccc(O)cc2)cc1` the “activity change, negative = growth inhibition” value was -8.1%.
For `CC(=O)c1c(OCC(=O)N(C)C2CCCCC2)ccc2c(C)cc(=O)oc12`, the “activity change, negative = growth inhibition” value was -19.3%.
In the case of `O=C(CSc1cccc2cccnc12)N/N=C/c1cccnc1`, the Potency is reported as 23.1 µM (active).
In the case of `COC(=O)c1cccc(N(C(=O)CNC(=O)c2cccs2)C(C(=O)NCC2CCCO2)c2ccc(OC)c(OC)c2)c1` (configuration not stated), the “activity change, negative = growth inhibition” value is reported as 1.61%.
With `CCCCCC1CC(COc2ccccc2)OC1=O` (configuration not stated) the “activity change, negative = growth inhibition” value was 6.66%.
With `C=CCOC(=O)C1=C[C@@H](c2ccccc2)C[C@@H](OCc2ccc(CO)cc2)O1` the “activity change, negative = growth inhibition” value was -18.7%.
In the case of `CCn1c(-c2cccnc2Cl)nc2cc(C)c(C)cc21`, the “activity change, negative = growth inhibition” value is reported as -13.5%.
In the case of `CC(Oc1cccc(Cl)c1)C(=O)Nc1ccc(S(=O)(=O)Nc2ncccn2)cc1` (configuration not stated), the “activity change, negative = growth inhibition” value is reported as -22.1%.
For `CCCc1c(C(=O)O)cnn1-c1ccc(Cl)cc1`, the “activity change, negative = growth inhibition” value was 4.33%.
For `C=CS(=O)c1sc(Cl)c(N2CCOCC2)c1[N+](=O)[O-]` (configuration not stated), the Potency was 0.731 µM (active).
For `COC(=O)c1ccc(NC(=O)CSc2nnc(CNc3ccc(OC)cc3)n2C)cc1`, the “activity change, negative = growth inhibition” value was 5.11%.
In the case of `N#Cc1ccc(OCC(=O)NC(=O)NC2CCS(=O)(=O)C2)cc1` (configuration not stated), the “activity change, negative = growth inhibition” value is reported as -2.01%.
In the case of `Cc1nc2c(C(=O)NCc3ccc4c(c3)OCO4)c[nH]n2c(=O)c1Cc1ccccc1F`, the “activity change, negative = growth inhibition” value is reported as -16.8%.
In the case of `COc1ccccc1N1CCN(C(=O)c2ccc(S(=O)(=O)N3CCCCC3)cc2)CC1`, the Potency is reported as 23.1 µM (active).
With `CN1CCC(N(C)S(=O)(=O)c2ccc(NC(=O)c3cccc(C#N)c3)cc2)CC1` the “activity change, negative = growth inhibition” value was -9.95%.
With `COC(=O)c1ccc2nc(-c3ccc(Cl)cc3)c(Cc3cccc(F)c3)n2c1` the Potency was 20.6 µM (active).
In the case of `Cc1csc2nc(COC(=O)c3cccc(N(C)C)c3)cc(=O)n12`, the “activity change, negative = growth inhibition” value is reported as -24.8%.
In the case of `CC(C)(C)C(=O)Nc1c(Br)c(C2CC2)nn1-c1ccccc1`, the “activity change, negative = growth inhibition” value is reported as -3.25%.
In the case of `O=C(NCc1cccnc1)c1cccnc1Sc1ccc(Cl)cc1`, the “activity change, negative = growth inhibition” value is reported as 14.9%.
With `Nc1nnc(SCC(=O)OCc2ccc(Cl)c(Cl)c2)s1` the “activity change, negative = growth inhibition” value was -26.2%.
With `N#C/C=C/N1CCN(Cc2ccc3c(c2)OCO3)CC1` the “activity change, negative = growth inhibition” value was 6.4%.
In the case of `O=C(CCN1CCCO1)N1CCCC(N2CCN(c3cccc(C(F)(F)F)c3)CC2)C1` (configuration not stated), the “activity change, negative = growth inhibition” value is reported as -2.8%.
For `C=CCn1c(SCC(=O)Nc2ccc(NC(C)=O)cc2)nc2sc(C)c(C)c2c1=O`, the “activity change, negative = growth inhibition” value was -7.85%.
In the case of `Cn1nc(-c2ccccc2)c(CSc2cccc(Cl)c2)c1Cl`, the Potency is reported as 16.4 µM (active).
For `CC(C)CCNC(=O)c1[nH]c(C(F)(F)F)nc1-c1ccccc1`, the “activity change, negative = growth inhibition” value was -24.5%.
For `CCOC(=O)c1ccccc1C(=O)N1CCOCCOCCOCC1`, the “activity change, negative = growth inhibition” value was -5.38%.
For `Cc1ccc2nc(/C(C#N)=C/c3ccc(-c4ccc(C(=O)OC(C)C)cc4)o3)[nH]c2c1`, the Potency was 7.31 µM (active).
In the case of `Cc1cnc(CNc2ncncc2-c2ccccc2Cl)cn1`, the “activity change, negative = growth inhibition” value is reported as -18.5%.
In the case of `CCCCNC(=O)C(=O)c1ccccc1NC(C)=O`, the “activity change, negative = growth inhibition” value is reported as -7.11%.
With `O=C1C=CN2CCCC2CC1` (configuration not stated) the Potency was 16.4 µM (active).
In the case of `O=C(NNC(=S)NC1CCCCC1)c1ccccc1Cl`, the “activity change, negative = growth inhibition” value is reported as -16.4%.
With `Cc1c(C(=O)NC2CCCCC2)oc2ccccc12` the “activity change, negative = growth inhibition” value was -18.7%.
For `CCCC(C)NC(=O)C1CCN(C(=O)C2CC(=O)N(c3ccc(C)cc3)C2)CC1` (configuration not stated), the “activity change, negative = growth inhibition” value was -3.56%.
With `CCOc1cc(NC(=S)NCc2ccco2)c(OCC)cc1NC(=O)c1ccco1` the “activity change, negative = growth inhibition” value was -16.1%.
In the case of `O=C(OC1CC2CC1[C@H]1CCCCN1C2=O)N1CCOCC1` (some centres not stated), the “activity change, negative = growth inhibition” value is reported as 10.6%.
In the case of `Cc1cccc(NC(=O)CSc2ncc(-c3ccccc3)[nH]2)c1C`, the Potency is reported as 25.9 µM (active).
In the case of `Cc1ccc(N(Cc2cc3ccccc3[nH]c2=O)C(=O)c2cccs2)cc1`, the “activity change, negative = growth inhibition” value is reported as -9.6%.
With `CCC(C)N(c1ccc(/C=C/c2ccnc3ccccc23)cc1)C(C)CC` (configuration not stated) the Potency was 7.08 µM (active).
In the case of `CN(CCN1CCOCC1)Cc1nc(-c2ccc3c(c2)OCO3)no1`, the “activity change, negative = growth inhibition” value is reported as 1.76%.
With `Cc1ccc(NC(=O)Nc2nnc(-c3ccncc3)s2)cc1` the Potency was 18.4 µM (active).
In the case of `COc1ccc2c(c1)CCCO[C@]21O[C@H](CCO)C[C@H](O)[C@H]1O`, the “activity change, negative = growth inhibition” value is reported as -1.84%.
For `CCOC(=O)c1ccccc1NC(=O)CCc1c(C)nc2c(c1C)c(=O)n(C)c(=O)n2C`, the “activity change, negative = growth inhibition” value was 11.4%.
With `CN(C(=O)CCN1C(=O)/C(=C/c2ccccc2F)SC1=S)C1CCS(=O)(=O)C1` (configuration not stated) the “activity change, negative = growth inhibition” value was -94.6%.
In the case of `Cn1c(=O)[nH]c(=O)c2c1nc(CN(Cc1ccccc1)Cc1ccccc1)n2CCN1CCOCC1`, the “activity change, negative = growth inhibition” value is reported as -16.8%.
In the case of `CC/C(C)=N/Nc1nc2sc3c(c2c(=O)[nH]1)CC(C)(C)OC3`, the “activity change, negative = growth inhibition” value is reported as 1.97%.
In the case of `CCn1c(SCC(=O)N(C)C2CCS(=O)(=O)C2)nnc1-c1cccs1` (configuration not stated), the “activity change, negative = growth inhibition” value is reported as 2.56%.
In the case of `CN(C)C(=O)c1cccc(-c2cnc3c(NC=O)cc(-c4ccc(C(=O)N5CCOCC5)cc4)cn23)c1`, the Potency is reported as 29.1 µM (active).
With `COc1cc(C(=O)NCC2(c3ccccc3)CCCC2)ccc1OC(C)C` the Potency was 20.6 µM (active).
